Values without a mark were called inactive. Results filed as inconclusive are left out. Entries that show only a call come without a potency. Calls of active or inactive are those of the source. Calls follow the shape of the dose curve; as a rule, active = well fitted curve in the direction sought with a large enough effect in the repeat runs; inconclusive = weak or mixed curves; inactive = no such curve, though single readings can be large; an effect the other way counts as inactive or inconclusive.
Key:
[1] = A CellTox Green Cytotoxicity Assay to monitor cytotoxicity in HEK293 cells - 40 hour (AID 1224871); also: nearly all actives have a fitted effect of over 45% in size; also: potency is read from the fitted curve at half-maximal effect
Procedure, shortened: (§1)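 Cells (HEK293, 600/well) and dye reagent are dispensed together. After 5 h at 37 C, 23 nL compound is pinned in. Plates stay at 37 C for 40 h with fluorescence read at 0h, 8h, 16h, 24h, 32h and 40h.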

[2] = qHTS RealTime-Glo MT Cell Viability Assay in HEK293 cells - 16 hour (AID 1224872); also: top concentration of the series differs between compounds; nearly all actives have a fitted effect of over 50% in size
Procedure, shortened: (§2)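 Cells + reagent dispensed (600 cells/well, HEK293) → 5 h at 37 C/5% CO2 → 23 nL compound in DMSO pinned → 40 h at 37 C → luminescence read at 0, 8, 16, 24, 32, 40 h.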

[3] = qHTS RealTime-Glo MT Cell Viability Assay in HepG2 cells - 8 hour (AID 1224873); also: nearly all actives have a fitted effect of over 55% in size
Procedure, shortened: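 HepG2 cells (600/well) mixed with RealTime-Glo MT reagent, settled 5 h at 37 C/5% CO2 before compound addition. Nonlytic NanoLuc luminescence from viable-cell prosubstrate reduction read repeatedly during 40 h treatment at 37 C.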

[4] = qHTS RealTime-Glo MT Cell Viability Assay in HEK293 cells - 40 hour (AID 1224874); conditions: RealTime-Glo luminescence; max response: hits give low values; also: nearly all actives have a fitted effect of over 50% in size
Procedure, shortened: (§3)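 Real-time viability in HEK293: signal arises when living cells convert a prosubstrate for NanoLuc in the medium, so luminescence tracks viable cell number. Compound (23 nL, DMSO) added 5 h post-seeding; kinetic reads at 0–40 h, 37 C.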

[5] = A CellTox Green Cytotoxicity Assay to monitor cytotoxicity in HEK293 cells - 24 hour (AID 1224875); also: nearly all actives have a fitted effect of over 45% in size; also: potency is read from the fitted curve at half-maximal effect
Procedure, shortened: as §1

[6] = A CellTox Green Cytotoxicity Assay to monitor cytotoxicity in HepG2 cells - 16 hour (AID 1224876); also: nearly all actives have a fitted effect of over 45% in size; also: potency is read from the fitted curve at half-maximal effect
Procedure, shortened: (§4)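 Cells and non-lytic dye reagent are dispensed together (600 HepG2 cells/well) and incubated 5 h before DMSO compound transfer. Kinetic fluorescence is then recorded in the same wells during 40 h at 37 C.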

[7] = qHTS RealTime-Glo MT Cell Viability Assay in HepG2 cells - 32 hour (AID 1224877); also: nearly all actives have a fitted effect of over 55% in size
Procedure, shortened: (§5)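 Real-time, nonlytic viability: 600 HepG2 cells/well mixed with NanoLuc enzyme plus prosubstrate; 5 h settle, compound (DMSO) added by pintool; luminescence monitored over 40 h at 37 C.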

[8] = A CellTox Green Cytotoxicity Assay to monitor cytotoxicity in HepG2 cells - 24 hour (AID 1224878); also: nearly all actives have a fitted effect of over 45% in size; also: potency is read from the fitted curve at half-maximal effect
Procedure, shortened: as §4

[9] = A CellTox Green Cytotoxicity Assay to monitor cytotoxicity in HepG2 cells - 40 hour (AID 1224879); also: nearly all actives have a fitted effect of over 40% in size; also: potency is read from the fitted curve at half-maximal effect
Procedure, shortened: as §4

[10] = qHTS RealTime-Glo MT Cell Viability Assay in HEK293 cells - 0 hour (AID 1224880)
Procedure, shortened: as §3

[11] = A CellTox Green Cytotoxicity Assay to monitor cytotoxicity in HEK293 cells - 32 hour (AID 1224881); also: nearly all actives have a fitted effect of over 40% in size; also: potency is read from the fitted curve at half-maximal effect
Procedure, shortened: as §1

[12] = A CellTox Green Cytotoxicity Assay to monitor cytotoxicity in HepG2 cells - 0 hour (AID 1224882); also: nearly all actives have a fitted effect of over 35% in size
Procedure, shortened: as §4

[13] = A CellTox Green Cytotoxicity Assay to monitor cytotoxicity in HepG2 cells - 32 hour (AID 1224883); also: nearly all actives have a fitted effect of over 50% in size; also: potency is read from the fitted curve at half-maximal effect
Procedure, shortened: as §4

[14] = A CellTox Green Cytotoxicity Assay to monitor cytotoxicity in HEK293 cells - 8 hour (AID 1224884); also: nearly all actives have a fitted effect of over 35% in size
Procedure, shortened: as §1

[15] = qHTS RealTime-Glo MT Cell Viability Assay in HEK293 cells - 24 hour (AID 1224886); also: top concentration of the series differs between compounds; nearly all actives have a fitted effect of over 50% in size
Procedure, shortened: as §2

[16] = qHTS RealTime-Glo MT Cell Viability Assay in HEK293 cells - 8 hour (AID 1224887)
Procedure, shortened: as §3

[17] = A CellTox Green Cytotoxicity Assay to monitor cytotoxicity in HEK293 cells - 16 hour (AID 1224888); also: nearly all actives have a fitted effect of over 35% in size
Procedure, shortened: as §1

[18] = qHTS RealTime-Glo MT Cell Viability Assay in HepG2 cells - 0 hour (AID 1224889); also: nearly all actives have a fitted effect of over 50% in size
Procedure, shortened: as §5

[19] = A CellTox Green Cytotoxicity Assay to monitor cytotoxicity in HepG2 cells - 8 hour (AID 1224890); also: nearly all actives have a fitted effect of over 45% in size; also: potency is read from the fitted curve at half-maximal effect
Procedure, shortened: as §4

[20] = qHTS RealTime-Glo MT Cell Viability Assay in HepG2 cells - 16 hour (AID 1224885); also: nearly all actives have a fitted effect of over 50% in size
Procedure, shortened: as §5

| SMILES | Potency [1] | Potency [2] | outcome [3] | max response [4] [%] | Potency [5] | Potency [6] | Potency [7] | Potency [8] | Potency [9] | outcome [10] | Potency [11] | Potency [12] | Potency [13] | Potency [14] | Potency [15] | Potency [16] | Potency [17] | Potency [18] | Potency [19] | outcome [20] |
| --- | --- | --- | --- | --- | --- | --- | --- | --- | --- | --- | --- | --- | --- | --- | --- | --- | --- | --- | --- | --- |
| CN(C)Cc1ccccc1 | inactive | inactive | inactive | 7.47 | inactive | inactive | inactive | inactive | inactive | inactive | inactive | inactive | inactive | inactive | inactive | inactive | inactive | inactive | inactive |  |
| CC(C)S | inactive | inactive | inactive | 0.674 | inactive | inactive | inactive | inactive | inactive | inactive | inactive | inactive | inactive |  | inactive | inactive | inactive | inactive | inactive | inactive |
| CO[Si](C)(C)OC | inactive | inactive | inactive | -0.595 | inactive | inactive | inactive | inactive | inactive | inactive | inactive | inactive | inactive |  | inactive | inactive | inactive | inactive |  | inactive |
| CCN(CC)C(=O)N(CC)CC | inactive | inactive | inactive | 4.58 | inactive | inactive | inactive | inactive | inactive | inactive | inactive | inactive | inactive |  | inactive | inactive | inactive | inactive | inactive | inactive |
| CN(CC1(C)CCCO1)S(=O)(=O)c1ccc(Cl)c(S(N)(=O)=O)c1 (stereo not given) | inactive | inactive | inactive | 2.08 | inactive | inactive | inactive | inactive | inactive | inactive | inactive | inactive | inactive |  | inactive | inactive | inactive | inactive | inactive | inactive |
| CC(=O)O[C@H]1CC[C@@]2(C)C(=CC[C@@H]3[C@@H]2CC[C@]2(C)C(C(C)=O)=CC[C@@H]32)C1 | inactive | inactive | inactive | -20.5 | inactive | inactive | inactive | inactive | inactive | inactive | inactive | inactive | inactive |  | inactive | inactive | inactive | inactive | inactive | inactive |
| Cc1ccc(C)c(N)c1 | inactive | inactive | inactive | 4.84 | inactive | inactive | inactive | inactive | inactive | inactive | inactive | inactive | inactive | inactive | inactive | inactive | inactive | inactive | inactive |  |
| Cc1cccc(C)c1NC(=O)CN1CCCCCC1 | inactive | inactive | inactive | 5.59 | inactive | inactive | inactive | inactive | inactive | inactive | inactive | inactive | inactive |  | inactive | inactive | inactive | inactive |  |  |
| CCCOc1ccc2c(c1)CC[C@@H]1[C@@H]2CC[C@]2(C)C(OC)CC[C@@H]12 (stereo not given in full) | inactive | inactive | inactive | 6.13 | inactive | inactive | inactive | inactive | inactive | inactive | inactive | inactive | inactive |  | inactive | inactive | inactive | inactive | inactive |  |
| CCCCCCC | inactive | inactive | inactive | -15.1 | inactive | inactive | inactive | inactive | inactive | inactive | inactive | inactive | inactive |  | inactive | inactive | inactive | inactive | inactive | inactive |
| CCCC(CCC)(C(=O)OCC)C(=O)OCC | inactive | inactive | inactive | 0.553 | inactive | inactive | inactive | inactive |  | inactive | inactive | inactive | inactive | inactive | inactive | inactive | inactive | inactive |  | inactive |
| C1CCOC1 | inactive | inactive | inactive | 0.369 | inactive | inactive | inactive | inactive | inactive | inactive | inactive | inactive | inactive |  | inactive | inactive | inactive | inactive | inactive | inactive |
| CC(C)=CCCC(C)CCOC=O (stereo not given) | inactive | inactive | inactive | 13.4 | inactive | inactive | inactive | inactive |  | inactive | inactive | inactive | inactive | inactive | inactive | inactive | inactive | inactive | inactive | inactive |
| C=CC(C)(O)CC/C=C(\C)CCC=C(C)C (stereo not given) | 49 µM (active) | inactive | inactive | -1.81 | 54.9 µM (active) | 17.4 µM (active) | inactive | 21.9 µM (active) | 21.9 µM (active) | inactive | 49 µM (active) | inactive | 21.9 µM (active) |  | inactive | inactive |  | inactive | 19.5 µM (active) | inactive |

— PubChem BioAssay (Tox21)
